Measurements published in PubChem BioAssay (NCI).
About 83,000 compounds went through this panel and 20% of them were active in at least one assay; those are over-represented in the sample as a whole.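 Assay: single dose, 48 h. Readout: percent growth (0 = no net growth; negative = cell death). Active: <10.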 Activity calls are given as the source filed them.

Key:
Experiment in all cases: NCI-60 one-dose screen, 48 h (100 = growth as untreated, 0 = no growth, -100 = all killed)
Conditions in all cases: 10 µM unless noted
[1] = test system: SK-MEL-2 melanoma
[2] = test system: EKVX NSCLC
[3] = test system: SN12C renal
[4] = test system: UO-31 renal
[5] = test system: TK-10 renal
[6] = test system: ACHN renal
[7] = test system: CAKI-1 renal
[8] = test system: A498 renal
[9] = test system: CCRF-CEM leukemia
[10] = test system: MOLT-4 leukemia
[11] = test system: SR leukemia
[12] = test system: RPMI-8226 leukemia
[13] = test system: OVCAR-8 ovarian
[14] = test system: OVCAR-5 ovarian
[15] = test system: OVCAR-4 ovarian
[16] = test system: SK-OV-3 ovarian
[17] = test system: IGROV1 ovarian
[18] = test system: OVCAR-3 ovarian
[19] = test system: HS 578T breast
[20] = test system: NCI/ADR-RES ovarian

Measured: growth

Cc1cccc(C)c1NC(=O)Nc1ccccc1
active: [6] 4.67%
inactive: [1] 29% | [2] 121% | [3] 88.6% | [4] 80.7% | [5] 96.7% | [7] 54.3% | [8] 109% | [9] 83.1% | [10] 81.7% | [11] 68.6% | [12] 96.1% | [13] 85.1% | [14] 72.2% | [15] 76.6% | [16] 102% | [17] 71% | [18] 115% | [19] 128% | [20] 97.1%

COc1ccc(C(=O)C2OC3=C(C(=O)CC(C)(C)C3)C2c2cccc(Oc3ccccc3)c2)cc1 (stereo not given)
inactive: [1] 93.4% | [2] 85% | [3] 89.5% | [4] 74% | [5] 91.5% | [6] 91.8% | [7] 81.7% | [8] 62.9% | [9] 84% | [10] 83.4% | [11] 71.2% | [12] 85.7% | [13] 88.9% | [14] 97.6% | [15] 86.3% | [16] 91.4% | [17] 95.9% | [18] 103% | [19] 93.4% | [20] 92.7%

C=C1C(=O)O[C@H]2[C@H]1CC/C(COC(=O)NCc1ccc(Cn3c(=O)sn(CCCC)c3=O)cc1)=C\CC[C@@]1(C)O[C@@H]21
active: [4] 3.12% | [9] -22.4% | [10] 1.1% | [12] -15.8% | [18] -28.6%
inactive: [1] 81.5% | [2] 91.1% | [3] 49.5% | [5] 14.7% | [6] 15.2% | [7] 40.6% | [8] 100% | [11] 17.2% | [13] 65.4% | [14] 71.9% | [15] 29.2% | [16] 107% | [17] 36.4% | [19] 78.2% | [20] 103%

O=[N+]([O-])c1ccc(N/N=C\c2cc(Cl)ccc2O)nc1
active: [4] 8.96% | [7] -14.1%
inactive: [1] 44.3% | [2] 31% | [3] 39.3% | [5] 107% | [6] 17.6% | [8] 106% | [9] 19.1% | [10] 13.8% | [11] 10.6% | [12] 40.8% | [13] 32.9% | [14] 88.8% | [15] 36.1% | [16] 46.6% | [17] 30.4% | [18] 48.5% | [19] 64.2% | [20] 17.4%

CC(C)(C)n1cc(-c2ccnc(NCCNS(=O)(=O)c3ccc(Br)cc3)c2)c(-c2cccc(O)c2)n1
active: [11] -10.5% | [12] 3.61%
inactive: [1] 30.3% | [2] 43.4% | [3] 35.7% | [4] 22.7% | [5] 55.6% | [6] 25% | [7] 29.1% | [8] 11.5% | [9] 27.7% | [10] 12.9% | [13] 35.7% | [14] 47.5% | [15] 42.8% | [16] 53.2% | [17] 40.4% | [18] 38.6% | [19] 16.8% | [20] 33%

Cc1ccc2nc(/C=C/c3ccc(N(C)C)cc3)cc(C)c2c1
inactive: [1] 34.8% | [2] 52.4% | [3] 35.6% | [4] 33.5% | [5] 43.8% | [6] 32.9% | [7] 18.2% | [8] 27.2% | [9] 17.1% | [10] 40% | [11] 22.1% | [12] 34.1% | [13] 41.4% | [14] 73.1% | [15] 85.5% | [16] 31.4% | [17] 49% | [19] 34.9% | [20] 25.2%
active: [18] -2.23%

N#C/C(=C/C=C/c1ccccc1)S(=O)c1ccccc1 (stereo not given)
inactive: [13] 14.1% | [15] 18.6% | [16] 32.3% | [19] 15.8% | [20] 11.9%
active: [1] -15.9% | [2] -6.51% | [3] -52.5% | [4] -63.4% | [5] -89.8% | [6] -74.4% | [7] -25.6% | [8] -68.4% | [9] -5.68% | [10] -1.2% | [11] 3.12% | [12] -8.55% | [14] -55.4% | [17] 1.27% | [18] -82.2%
